Sampled rows, rich in hits. Any-hit rate of the full collection: about 3.1%.
FBA Mtb inh: Mtb fructose-bisphosphate aldolase inhibition; P9WQA3; purified M. tuberculosis FBA, fluorescence read-out; inhibition, % at 1 µM; hit rate 2.3% among 360,000; AID 588726
Target sequence (P9WQA3 whole entry, looked up): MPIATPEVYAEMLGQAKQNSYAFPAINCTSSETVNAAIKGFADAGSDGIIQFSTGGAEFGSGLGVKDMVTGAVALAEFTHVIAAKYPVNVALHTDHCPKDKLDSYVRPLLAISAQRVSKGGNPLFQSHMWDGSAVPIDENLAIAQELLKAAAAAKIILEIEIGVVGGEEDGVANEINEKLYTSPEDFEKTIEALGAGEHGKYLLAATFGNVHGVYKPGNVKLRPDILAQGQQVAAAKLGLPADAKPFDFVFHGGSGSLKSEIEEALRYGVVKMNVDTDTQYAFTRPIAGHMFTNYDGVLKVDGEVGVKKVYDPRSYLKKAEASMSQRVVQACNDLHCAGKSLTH
FadD28 FP inh: blocks FadD28 binding to the bisubstrate probe | fluorescence polarization | inhibition, % at 12.5 µM | hit rate 0.22% among 360,000 | AID 588549; in the data active = inhibition above about 8.5%, passing the limit was not always enough
Mtb BioA inh: blocks M. tuberculosis BioA enzyme activity | purified M. tuberculosis BioA enzyme, plate reader | inhibition, % at 9.99 µM | hit rate 0.096% among 360,000 | AID 602481; in the data active = inhibition above about 40%
GDH-TPI counter-1: inhibits GDH-TPI coupling enzymes, artifact for Mtb FBA screen | GDH-TPI coupled enzyme counterscreen, NADH absorbance | inhibition, % at 4.8 µM | hit rate 1.2% among 360,000; in the data active = inhibition above about 30%
3CLpro inhibitor: SARS-CoV 3CLpro protease inhibition. inhibition, % at 6 µM. hit rate 0.14% among 290,000. recombinant SARS-CoV 3CLpro, quenched FRET peptide cleavage; in the data active = inhibition above about 12%
Mtb FBA confirm: confirmation of M. tuberculosis fructose-bisphosphate aldolase inhibitors; shares compounds with FBA Mtb inh; purified M. tuberculosis FBA, fluorescence read-out; inhibition, % at 1 µM; hit rate 78% among 5,600
GDH-TPI counter-2: GDH-TPI inhibition counter-screen for FBA inhibitors. inhibition, % at 1 µM. GDH-TPI coupled enzyme counterscreen, fluorescence. hit rate 81% among 5,600. shares compounds with FBA Mtb inh; in the data active = inhibition above about 10%
Of the large screens only hits and unclear results are named; the others gave an inactive call (follow-up assays come after a bar, where shown). Cut-off read from the data, not from the text of the source, unless noted: active = inhibition above about 27%; inactive = the rest.

Nc1c(S(=O)(=O)c2cccs2)c2nc3ccccc3nc2n1CCc1ccccc1	none (no result: FBA Mtb inh, FadD28 FP inh, Mtb BioA inh, GDH-TPI counter-1)
Cc1nn(-c2ccc(F)cc2)c2sc(C(=O)OC3CCOC3=O)cc12 (stereo not given)	FBA Mtb inh 86 | Mtb FBA confirm 74 | GDH-TPI counter-2 59
CCOC(=O)c1[nH]c2ccccc2c1NC(C)=O	none (no result: 3CLpro inhibitor)
CCS(=O)(=O)N1CCN(C2CCC(C)CC2)CC1 (stereo not given)	none
O=C(c1ccc2nc3ccc(Cl)cc3c(=O)n2c1)N1CCC2(CC1)OCCO2	FBA Mtb inh 40 | Mtb FBA confirm active | GDH-TPI counter-2 active
O=S(=O)(c1ccc2ccccc2c1)N1CCN(Cc2ccc(OCCO)cc2)CC1	none (no result: FBA Mtb inh, FadD28 FP inh, GDH-TPI counter-1, 3CLpro inhibitor)
CSCC[C@H](NC(=O)CCn1nnc2ccccc2c1=O)C(=O)O	none
CC(C)(C)C(=O)c1sc2nc(-c3cccs3)cc(C(F)(F)F)c2c1N	FBA Mtb inh 30 | Mtb FBA confirm 49 | GDH-TPI counter-2 47
O=C(NCc1ccccc1)[C@H]1[C@H](CO)[C@H]2Cn3c(cccc3=O)[C@@H]1N2Cc1ccccn1	none (no result: FBA Mtb inh, FadD28 FP inh, GDH-TPI counter-1, 3CLpro inhibitor)
COc1ccccc1Oc1coc2c(CN3CCN(C)CC3)c(O)ccc2c1=O	FBA Mtb inh 80.4 | Mtb FBA confirm 90.6 | GDH-TPI counter-2 72.7
CCCNC(=O)c1c(N)n(-c2cccc(OC)c2)c2nc3ccccc3nc12	FBA Mtb inh 68 | Mtb FBA confirm inactive | GDH-TPI counter-2 inactive
CS(=O)(=O)C1=NN2C(=N)/C(=C\c3ccc(OC(=O)c4ccco4)cc3)C(=O)N=C2S1	none
COC(=O)COc1ccc2cc(-c3ccc(OC)cc3)c(=O)oc2c1	FBA Mtb inh 44 | Mtb FBA confirm 188 | GDH-TPI counter-2 171
Cc1cccc(N(C(=O)c2snc(C(N)=O)c2N)C(C(=O)NCC2CCCO2)c2cccs2)c1 (stereo not given)	none (no result: Mtb BioA inh)
Cc1cc(OCC(=O)N2CCC(C(=O)O)CC2)c2c3c(c(=O)oc2c1)CCC3	FBA Mtb inh 97.7 | Mtb FBA confirm 166.3 | GDH-TPI counter-2 133.2
C[C@H]1CN([C@@H](C)CO)C(=O)c2cc(NC(=O)Nc3ccc(C(F)(F)F)cc3)ccc2O[C@@H]1CN(C)C(=O)Nc1cccc2ccccc12	none (no result: FBA Mtb inh, FadD28 FP inh, GDH-TPI counter-1, 3CLpro inhibitor)
Cn1nc(-c2ccc(Cl)cc2)c2cc(C(=O)NC3CC3)sc21	none
COCCn1c(=NC(=O)CSC(C)=O)sc2cc(OC)ccc21	none
COc1ccc2c(CC(=O)O)cc(=O)oc2c1	FBA Mtb inh 66 | Mtb FBA confirm active | GDH-TPI counter-2 active
Cc1ccc(S(=O)(=O)Nc2cccc(C(=O)NCc3ccc(S(N)(=O)=O)cc3)c2)cc1	FBA Mtb inh 27 | Mtb FBA confirm 156 | GDH-TPI counter-2 128
NS(=O)(=O)c1ccc(NC(=O)Cc2cccs2)cc1	none
Cc1nn(CC(=O)Nc2ccc3c(c2)CCC3)c(C)c1[N+](=O)[O-]	none (no result: 3CLpro inhibitor)
COC(=O)CSc1nc2ccc(C)cc2[nH]1	none
COc1ccccc1C#Cc1cnc2c(c1)C(=O)N([C@H](C)CO)C[C@H](C)[C@@H](CN(C)C(=O)CC1CC1)O2	none (no result: FBA Mtb inh, FadD28 FP inh, GDH-TPI counter-1, 3CLpro inhibitor)
CC1CCCN(S(=O)(=O)c2ccc3c(c2)c(=O)nc2ccccn23)C1 (stereo not given)	FBA Mtb inh 65.6 | Mtb FBA confirm 89.0 | GDH-TPI counter-2 64.6
CCOc1ccc2nc(N3CCOCC3)nc(C)c2c1	FBA Mtb inh 51 | Mtb FBA confirm 131 | GDH-TPI counter-2 109
O=C(c1cccn2c(=O)c3ccccc3nc12)N1CCN(Cc2ccc3c(c2)OCO3)CC1	none
Cc1cc2n(n1)C(c1ccc(N(C)C)cc1)Nc1ccccc1-2 (stereo not given)	FBA Mtb inh 33 | Mtb FBA confirm 98 | GDH-TPI counter-2 82
N#Cc1nc(-c2ccco2)oc1NCc1ccccc1Cl	FBA Mtb inh 35 | Mtb FBA confirm 89 | GDH-TPI counter-2 79
C[C@@H]1CCCCO[C@@H](CN(C)S(=O)(=O)c2cccs2)[C@H](C)CN([C@H](C)CO)C(=O)c2cc(NS(=O)(=O)c3ccc(F)cc3)ccc2O1	none (no result: FBA Mtb inh, FadD28 FP inh, GDH-TPI counter-1, 3CLpro inhibitor)
COc1cccc(/C=C/C(=O)OC(C)C(=O)Nc2c(C)n(C)n(-c3ccccc3)c2=O)c1 (stereo not given)	FBA Mtb inh 29 (no result: Mtb BioA inh) | Mtb FBA confirm 122 | GDH-TPI counter-2 101

High-throughput results as filed in PubChem BioAssay.
